Assay outcomes deposited in PubChem BioAssay by The Scripps Research Institute Molecular Screening Center.
UHRF1 MBD2 ctr – human UHRF1 methylated DNA binding inhibitors | actives 0.75% (n = 370,000) | Q96T88 | UHRF1 binding to methylated oligo, TR-FRET | inhibition, % at 4.4 µM; in the data active = inhibition above about 21%;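 note: UHRF1 SRA domain binding a hemimethylated CpG hairpin DNA probe; 0% = median of test compound wells and 100% = reference inhibitor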
PRMT1 inh – blocks human protein arginine methyltransferase 1 | recombinant PRMT1, activity-based probe fluorescence polarization | AID 652257 | inhibition, % at 2.79 µM | actives 1.3% (n = 370,000);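 active = inhibition above about 21% made by adding two undisclosed values, limit read from the data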
Target sequence (Q99873 whole entry, looked up): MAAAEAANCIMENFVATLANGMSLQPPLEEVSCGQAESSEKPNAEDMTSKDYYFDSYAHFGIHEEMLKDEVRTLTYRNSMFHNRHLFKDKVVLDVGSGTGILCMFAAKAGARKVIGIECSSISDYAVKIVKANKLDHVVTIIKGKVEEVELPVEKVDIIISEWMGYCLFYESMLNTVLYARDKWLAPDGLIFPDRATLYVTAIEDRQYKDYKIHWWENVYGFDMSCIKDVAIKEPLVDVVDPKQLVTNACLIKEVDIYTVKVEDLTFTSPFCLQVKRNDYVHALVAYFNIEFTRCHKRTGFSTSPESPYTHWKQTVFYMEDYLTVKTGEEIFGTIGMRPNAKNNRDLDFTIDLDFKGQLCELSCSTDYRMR
MBD2 DNA inh – blocks human MBD2 binding to methylated DNA. Q9UBB5. TR-FRET, MBD2 binding to methylated oligonucleotide. inhibition, % at 4.4 µM. actives 0.31% (n = 370,000); in the data active = inhibition above about 13%
LEDGF integ inh – blocks HIV-1 LEDGF/p75-dependent DNA integration. AID 743269. TR-FRET IN-LEDGF/p75 DNA integration, Eu/Cy5. actives 0.64% (n = 370,000). inhibition, % at 3.7 µM;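 active = inhibition above the screen-wide mean plus 3 SD, cut at about 13% in these data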;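 note: signal is the Cy5 over europium emission ratio at 671 and 618 nm; 0% = plate median of compound wells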
* marks the source's active call; other numbers are inactive results. An excerpt weighted towards active compounds, which were near 2.5% of everything screened.

SMILES | UHRF1 MBD2 ctr | PRMT1 inh | MBD2 DNA inh | LEDGF integ inh
Nc1cc2nsnc2cc1Br | 4.4 | 40.4* | 3.3 | 48.2*
CC1=C(C(=O)OC(C)C)C(c2ccc(Cl)cc2)n2c(s/c(=C\c3ccc(OCC(=O)O)cc3)c2=O)=N1 (stereo not given) | 1.4 | 13.0 | 2.5 | -2.4
CCOC(=O)C1=C(COC(=O)COc2ccc(C#N)cc2)NC(=O)NC1C (stereo not given) | 22.2* | -0.4 | 11.1 | 8.1
O=C(Cc1ccc(NC(=O)C2CCN(C(=O)C3CCC3)CC2)cc1)Nc1cccc(C(=O)N2CCCCC2)c1 | -0.7 | 3.1 | 2.9 | 0.7
OC(CNCc1ccccc1)Cn1ccc2ccccc21 (stereo not given) | 27.4* | 2.4 | -0.6 | -0.9
O=C(O)c1ccc(C(=O)c2ccc3c(c2)C(=O)N(CCO)C3=O)cc1 | 22.3* | 6.8 | 10.7 | -2.7
Cc1ccc(C)c(NC(=O)CN(C)C(=O)c2ccc(Cl)nc2)c1 | 0.9 | 5.5 | -2.3 | 2.4
CCC1(C(=O)NC(=Nc2ccccc2)Nc2ccccc2)CCOC1=O (stereo not given) | 3.0 | -3.0 | -5.5 | 1.1
CCn1c(C)nc2cc(C(=O)N/N=C/c3cccc(OC)c3O)ccc21 | -4.9 | -4.2 | -4.5 | -8.6
CC1(C)OC(=O)C2=C(CC(CCc3ccccc3)OC2CCc2ccccc2)O1 (stereo not given) | 21.0* | -3.4 | -1.0 | 4.4
CN(C)C(=O)CCc1ccc2c3c([nH]c2c1)[C@]1(CCC2CCCC2)[C@@H](C(=O)N2CCOCC2)C[C@H](CC(=O)NCCC2=CCCCC2)C(=O)N1CC3 | -0.6 | 2.3 | 4.1 | 2.6
C[C@H](CO)N1C[C@H](C)[C@H](CN(C)S(=O)(=O)c2cccc(F)c2)Oc2ncc(-c3cccc(C(=O)N(C)C)c3)cc2C1=O | -0.4 | -1.4 | -2.7 | 3.2
CCNC(C(=O)c1c[nH]c2c(CC)cccc12)c1ccccc1 (stereo not given) | 3.2 | 3.4 | 5.5 | -2.6
Cc1cn([C@H]2C[C@H](O)[C@@H](CNCC3=Cc4cc(O)ccc4OC3)O2)c(=O)[nH]c1=O | -2.0 | 1.7 | 3.6 | 1.4
Cc1cc(C)c(N=Cc2c(O)n(-c3nccs3)c(=O)c3ccccc23)c(C)c1 | 27.3* | 1.7 | 5.6 | -0.2
O=Cc1ccc(-n2cccn2)cc1 | -1.4 | -1.9 | 2.6 | 0.6
O=C(CSc1nc(-c2ccccc2)c(-c2ccccc2)o1)N1CCOCC1 | 92.3* | -1.2 | -0.3 | -1.6
COC(=O)CC1C(=O)NCCN1C(=O)c1ccccc1 (stereo not given) | -2.1 | -3.6 | -1.4 | 0.3
COc1ccccc1CNS(=O)(=O)c1cc(CN2C(=O)c3cccnc3C2=O)ccc1OC | -2.7 | 1.3 | -0.8 | 0.9
COc1ccc(C2=Nc3ccccc3N(C(=O)c3cccnc3)C2C(=O)NC2CCCC2)cc1 (stereo not given) | 22.6* | 0.6 | 11.8 | -3.4
COc1ccc(-c2nnc(SC)nc2-c2ccc(OC)c([N+](=O)[O-])c2)cc1[N+](=O)[O-] | 23.6* | 1.4 | 9.4 | -1.7
CN(C)CCC(c1ccccc1)c1ccccn1 (stereo not given) | 1.6 | 4.0 | -3.2 | -2.6
CC(=O)Nc1cc(Cl)c(N=Cc2ccc(O)cc2O)cc1Cl | 1.0 | -1.4 | -7.5 | 24.5*
Cc1nc(N(C)C)c2sc(=S)n(-c3ccccc3)c2n1 | 11.5 | -0.7 | 6.2 | -1.0
CCC[C@H]1[C@@H](NS(=O)(=O)c2ccccc2[N+](=O)[O-])CC[C@@]23CCCN2C(=O)CCC[C@@H]13 | -1.5 | 1.4 | -4.3 | 0.8
SMILES | UHRF1 MBD2 ctr | PRMT1 inh | MBD2 DNA inh | LEDGF integ inh
CCOc1ccc(NC(=O)CN(C)C(=O)CN2C(=O)c3ccc([N+](=O)[O-])cc3C2=O)cc1OCC | -0.9 | 3.9 | 3.2 | -3.0
CCN1/C(=C/c2ccc3cccc(C)c3[n+]2CC)Sc2ccccc21 | -28.7 | -15.2 | -7.5 | 2.4
CCC(CO)Oc1cc(NCc2ccccc2Cl)c2ncn(C(C)C)c2c1 (stereo not given) | -2.7 | 0.6 | -2.9 | 0.4
CC1CCCCC1NC(=O)/C(C#N)=C/c1ccccc1F (stereo not given) | 25.1* | 1.8 | 10.3 | -3.9
Cc1nn(-c2ccc(Cl)nn2)c(=O)c2ccccc12 | -1.1 | -3.0 | -2.1 | 5.2
Cn1c(=O)n(Cc2ccc(Br)cc2)c2ccccc21 | 22.7* | 3.0 | 4.4 | 4.0
C=CCN=C1NC(CCc2ccccc2)C(C(=O)OC)=C(C)N1Cc1ccccc1C(F)(F)F (stereo not given) | -0.4 | 0.5 | -0.2 | 6.0
COc1cc(CNn2c(C)n[nH]c2=S)cc(Cl)c1OCc1ccccc1 | 0.6 | 24.4* | -0.4 | 7.4
Cc1nn(C)c(C)c1N1C(=O)c2cccc3c(N)ccc(c23)C1=O | -310.7 | 180.2* | -73.5 | -1.5
CC(=O)c1cccc(NC(=O)C2=CN3CCS(=O)(=O)N=C3C=C2)c1 | 2.0 | 4.1 | 0.7 | -6.8
CCCCCCCCNS(=O)(=O)CCNCCc1ccccc1 | 1.1 | -2.4 | 1.8 | -0.8
COc1cc(NC(=O)CN2C(=O)COc3ccccc32)cc(OC)c1 | 21.0* | 1.9 | -2.9 | -3.8
CC1=CC(=O)Nc2ccccc2S1 | -4.1 | 11.2 | -4.3 | 4.2
C/C(=N\Nc1nc2ccccc2[nH]1)c1ccc(N2CCOCC2)cc1 | 33.5* | -0.3 | 3.2 | -0.4
Cc1ccc(N=Cc2c(O)n(-c3nccs3)c(=O)c3ccccc23)cc1 | -0.1 | -1.7 | -1.2 | 0.5
CC(=O)Nc1cccc(C(=O)/C=C/c2ccc[nH]2)c1 | -1.4 | 21.6* | -0.7 | 10.7
COC(=O)CC1=NN(c2nc3ccccc3s2)C(=O)/C1=C/N(C)C | 78.6* | 3.1 | -2.5 | 4.6
CCC(C)(C)C1CCC2(CC1)NC(=O)N(CC(=O)N1CCN(c3ccccc3OC)CC1)C2=O (stereo not given) | -0.7 | -1.8 | 1.0 | -0.3
CCCCCCCCNS(=O)(=O)CCNCc1ccccc1 | 22.5* | 1.8 | 1.3 | -3.2
CCN1C(=O)c2cccc3c(N)ccc(c23)C1=O | -298.7 | 171.7* | -92.3 | -5.6
O=C1CC(SCc2nc3ccccc3[nH]2)C(=O)N1c1cccc(Cl)c1 (stereo not given) | -3.0 | 30.8* | 6.1 | 2.2
CNc1n[nH]c(=S)s1 | 1.9 | 6.8 | 0.7 | -3.7
COc1cc(/C=N/NC(=O)CCc2ccccc2)ccc1O | -4.5 | 0.0 | 2.2 | -1.6
CSc1ccc(/C=C(\C#N)C(=O)NC2CCCCC2C)cc1 (stereo not given) | 4.7 | -0.3 | -4.2 | -2.4
CCn1c(NC(=O)C(C)C)c(-c2ccccc2)c(=O)c2ccccc21 | 46.7* | -1.4 | 5.0 | -6.0
CC(OC(=O)c1ccc2ccccc2c1)C(=O)N(C)Cc1ccccc1 (stereo not given) | 1.8 | -0.2 | 2.2 | -1.1
CCCCN1C(=O)C(CC(=O)NCc2cccc3ccccc23)CC(C(=O)N2CCOCC2)=C1C (stereo not given) | 21.9* | 5.1 | 4.9 | -7.1
